Our source for the Potency and activity change, negative = inhibition values is PubChem BioAssay (Tox21).

Records with an inconclusive call do not appear. Entries that show only a call come without a potency. Active and inactive are the calls of the source. Calls follow the shape of the full dose curve. Numbered stars: 1 amine (or outer) side, 2 acyl side, 3 side chain; on linkers, the order of the positions; unused ones are H or OH. Bridge positions count the residues as written; N and C are the ends. Square brackets hold non-standard residues; d marks the D form. Peptide text beside a SMILES is read from it. I, II: the chains in the order shown. Actinocin(9to1) = Cc1c2oc3c(C)ccc(C(=O)[*:1])c3nc-2c(C(=O)[*:2])c(N)c1=O; NMeV = CN[C@H](C(=O)O)C(C)C; Sar = CNCC(=O)O

The target of the assay is Beta-2 adrenergic receptor (Homo sapiens) (UniProt P07550). As to the kind of experiment: Adrenergic beta2 receptor (ADRB2) small molecule antagonists, cell-based qHTS assay (AID 1963592). Also: nearly all actives have a fitted effect of over 50% in size. The conditions noted are these: CHO-ADRB2 cells, isoproterenol-stimulated cAMP HTRF ratio, 0.5 h; series mostly up to 92.4 µM. A digest of the protocol: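 Cells (CHO, stable ADRB2 overexpression) incubated 18-20hr at 37C; compounds added from DMSO; agonist mix (1nM isoproterenol, 100uM IBMX, 25uM Ro-20-1724) added; 0.5hr RT; d2-cAMP and anti-cAMP-cryptate added; 1hr RT; 665/615 nm read.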
Beta-2 adrenergic receptor (Homo sapiens), sequence (P07550 whole entry, looked up): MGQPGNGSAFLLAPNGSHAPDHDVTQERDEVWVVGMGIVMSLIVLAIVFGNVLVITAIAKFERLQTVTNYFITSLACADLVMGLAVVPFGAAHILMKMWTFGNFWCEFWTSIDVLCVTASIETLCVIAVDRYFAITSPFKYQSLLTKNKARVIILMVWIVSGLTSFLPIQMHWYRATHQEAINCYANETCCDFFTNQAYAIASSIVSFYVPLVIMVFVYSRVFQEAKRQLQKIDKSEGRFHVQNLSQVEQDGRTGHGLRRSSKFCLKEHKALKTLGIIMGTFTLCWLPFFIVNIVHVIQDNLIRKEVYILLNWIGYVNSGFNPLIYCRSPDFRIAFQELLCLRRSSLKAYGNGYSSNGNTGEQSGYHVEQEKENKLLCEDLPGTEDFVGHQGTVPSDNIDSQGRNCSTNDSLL
`COC(=O)c1c(Cl)c(Cl)c(C(=O)OC)c(Cl)c1Cl`: the Potency result was “inactive”.
On the same count and under the same terms, the same measure for `Cn1cc(S(C)=O)c(=O)c2ccc(F)cc21` (stereo unspecified): “inactive”; for `O=Cc1ccc(C(=O)O)cc1`: “inactive”.
Still for that read-out and setting: the same measure for `CC(C)=CCC[C@H](C)CC=O`: “inactive”.
For the compound `CCC(=O)OCc1ccccc1`, the Potency result is “inactive”.
On the same count and under the same terms, the same measure for `CCCCCC(=O)O[C@]1(C(C)=O)CC[C@H]2[C@@H]3CCC4=CC(=O)CC[C@]4(C)[C@H]3CC[C@@]21C`: “inactive”; for `BrC1CCC(Br)C(Br)CCC(Br)C(Br)CCC1Br` (stereo unspecified): “inactive”; for `O=[N+]([O-])c1ccc2c(c1)Cc1ccccc1-2`: “inactive”.
Same read-out and setting: then `CCC1COC(=O)O1` (stereo unspecified), with “inactive”; and `C=C(C)C(=O)OCCCCCCOC(=O)C(=C)C`, with “inactive”; and `Cc1c2oc3c(C)ccc(C(=O)N[C@@H]4C(=O)N[C@H](C(C)C)C(=O)N5CCC[C@H]5C(=O)N(C)CC(=O)N(C)[C@@H](C(C)C)C(=O)O[C@@H]4C)c3nc-2c(C(=O)N[C@@H]2C(=O)N[C@H](C(C)C)C(=O)N3CCC[C@H]3C(=O)N(C)CC(=O)N(C)[C@@H](C(C)C)C(=O)O[C@@H]2C)c(N)c1=O` (I: T[dV]P[Sar][NMeV] / II: T[dV]P[Sar][NMeV]; ester I:1-I:C, II:1-II:C; linker I:N-II:N via Actinocin(9to1)), with “inactive”.
The same measure, in the same setting: then `O=[N+]([O-])c1ccccc1Nc1ccccc1`, with “inactive”; and `CCN1CCCC(OC(=O)C(c2ccccc2)c2ccccc2)C1` (stereo unspecified), with “inactive”; and `O=C1CCCCCCCCCCCCCCCO1`, with “inactive”.
For `O=C(O[C@@H](C(=O)O)[C@@H](OC(=O)c1ccccc1)C(=O)O)c1ccccc1`, the Potency entry was “inactive”.
Same read-out and setting: then `CN(C)CCCNCCCN(C)C`, with “inactive”; and `CCC(=O)OC(C)c1ccccc1` (stereo unspecified), with “inactive”.
The same measure, in the same setting: then `CC(C)CC(C)(N)C#N` (stereo unspecified), with “inactive”; and `Cc1cc(C)cc(O)c1`, with “inactive”; and `C=C(C)[C@@H]1CCC2=CC(=O)C[C@@H](C)[C@]2(C)C1`, with “inactive”.
On the same count and under the same terms, then `O=c1[nH]c(=O)c2ccccc2o1`, with “inactive”.
As for `COCCOCCOCCOCCO`, the Potency entry is “inactive”.
Same read-out and setting: the same measure for `CCCCCCCCCCCCCCC(=O)NC(CO)CCCCCCCCCCCCCC` (stereo unspecified): “inactive”; for `C[C@@H]1CCC[C@H](C)N1CCCC(O)(c1ccccc1)c1ccccn1` (stereo partly specified): “inactive”.
On to `CCCCCCCCCC(C)=O`, for which the Potency entry was “inactive”.
With `CN(C)c1ccc(C(=N)c2ccc(N(C)C)cc2)cc1`, the Potency result is “inactive”.
On the same count and under the same terms, then `CCCCCCCCCC/C=C/C#N`, with “inactive”; and `CNC(=O)Nc1ccc(Cl)c(Cl)c1`, with “inactive”; and `c1cnc2cc3c(cc2n1)C1CNCC3C1`, with “inactive”.
With `Nc1c(NC/C=C\COc2cc(CN3CCCCC3)ccn2)c(=O)c1=O`, the activity change, negative = inhibition is 0.774% [at 19 µM] (inactive).
Consider `FC(F)(F)C(Cl)(Cl)Cl`, for which the Potency entry was “inactive”.
For `CCc1ccc(C=O)cc1`, the Potency entry is “inactive”.
Same read-out and setting: then `COC(=O)Cc1cccc2ccccc12`, with “inactive”; and `CCCc1c2oc(C(=O)O)cc(=O)c2cc2c(=O)cc(C(=O)O)n(CC)c12`, with “inactive”.
Take `O=C(O)Cc1ccc(CCNS(=O)(=O)c2ccc(Cl)cc2)cc1`: the Potency entry is “inactive”.
On the same count and under the same terms, the same measure for `Cc1cc(C)c(C(=O)O)c(C)c1`: “inactive”.
